Assay results: PubChem BioAssay (EPA / NIEHS)
Inconclusive results are not listed. Calls of active or inactive are those of the source. The calls were made as follows: active = hit-call score of the fitted dose curve at least 0.9, where 1 is the maximum; inconclusive = response in the unintended direction; inactive = score below 0.9.

Columns and labels:
[1] = TOX21_p53_BLA_p2_viability: Viability Assessment in the Tox21 HCT-116 p53 Agonism Beta-lactamase Assay, Phase 2 (AID 2283591);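 also: compound exposure lasted 16 h at 37 °C; actives lower the ATP signal meaning cytotoxicity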
Outline: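 Cytotoxicity readout: CellTiter-Glo ATP luminescence, 30 min at room temperature, after the beta-lactamase read. Cells were HCT116 exposed 16 h at 37C to compounds pin-transferred at 217-fold dilution from DMSO stocks.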

[2] = target: Cellular tumor antigen p53 (Homo sapiens) (UniProt P04637); test: TOX21_p53_BLA_p2_ratio: Tox21 HCT-116 p53 Agonism Beta-lactamase Assay, Ratio, Phase 2 (AID 2283592)
Outline: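 HCT-116 cells with p53-responsive beta-lactamase reporter, 4000 cells/well, preincubated 5 h, then compound in DMSO (217-fold dilution) for 16 h at 37C. CCF4-AM substrate 2 h at room temperature; 460/530 nm emission ratio fitted upward versus DMSO.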

[3] = TOX21_p53_BLA_p3_viability: Viability Assessment in the Tox21 HCT-116 p53 Agonism Beta-lactamase Assay, Phase 3 (AID 2283593);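 also: cells exposed to compound for 16 h before reading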
Outline: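 Cellular ATP was quantified by CellTiter-Glo luminescence, read after 30 min at room temperature. Beforehand, HCT116 cells (4000/well) received compound 5 h post-seeding, 217-fold diluted from DMSO, then incubated 16 h at 37C.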

[4] = target: Cellular tumor antigen p53 (Homo sapiens) (UniProt P04637); test: TOX21_p53_BLA_p3_ratio: Tox21 HCT-116 p53 Agonism Beta-lactamase Assay, Ratio, Phase 3 (AID 2283596)
Outline: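 HCT116 p53-bla cells (4000/well) given compound in DMSO (217-fold dilution) after 5 h, incubated 16 h at 37C. CCF4-AM substrate 2 h at room temperature; 460/530 nm emission ratio, gain fitted against DMSO.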

[5] = TOX21_p53_BLA_p4_viability: Viability Assessment in the Tox21 HCT-116 p53 Agonism Beta-lactamase Assay, Phase 4 (AID 2283597);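 also: hits lower the luminescence signal meaning cytotoxicity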
Outline: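 HCT-116 p53-bla cells, 4000/well, dosed after 5 h attachment and incubated 16 h at 37 °C, 5% CO2. Viability from CellTiter-Glo ATP luminescence after 30 min at room temperature, taken after the beta-lactamase read; loss of signal indicates cytotoxicity.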

[6] = target: Cellular tumor antigen p53 (Homo sapiens) (UniProt P04637); test: TOX21_p53_BLA_p5_ratio: Tox21 HCT-116 p53 Agonism Beta-lactamase Assay, Ratio, Phase 5 (AID 2283599)
Outline: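 Beta-lactamase reporter ratio (blue 460 nm over green 530 nm, 405 nm excitation) after 2 h CCF4-AM loading, in HCT-116 cells exposed 16 h at 37 C to compounds pinned at 217-fold dilution. Increases relative to DMSO baseline scored.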

[7] = TOX21_p53_BLA_p5_viability: Viability Assessment in the Tox21 HCT-116 p53 Agonism Beta-lactamase Assay, Phase 5 (AID 2283600)
Outline: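 HCT-116 p53 beta-lactamase reporter cells, 4000/well, were exposed to compound (pin transfer, 217-fold dilution) for 16 hours at 37C. Cellular ATP was read by CellTiter-Glo luminescence after 30 min at room temperature.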

[8] = target: Cellular tumor antigen p53 (Homo sapiens) (UniProt P04637); test: TOX21_p53_BLA_p4_ratio: Tox21 HCT-116 p53 Agonism Beta-lactamase Assay, Ratio, Phase 4 (AID 2283601)
Outline: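 Signal is the blue/green (460nm/530nm) ratio of cleaved versus uncleaved CCF4-AM substrate, read after 2 h substrate loading. Cells were HCT116 carrying the p53-responsive beta-lactamase reporter, dosed 16 h at 37C, 5% CO2; CellTiter-Glo measured in parallel.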

[9] = target: Thyroid hormone receptor alpha (Rattus norvegicus) + Thyroid hormone receptor beta (Rattus norvegicus) (UniProt P18113+P63059); test: TOX21_TR_LUC_GH3_Antagonist_Followup: Tox21 GH3 Thyroid Hormone Receptor Antagonism Luciferase Follow-Up Assay (AID 2283942)
Outline: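 Confirmatory qHTS, antagonist mode: T3 (1.0 nM final) + test cpd, 15 conc, 92 uM–5nM final, GH3 rat pituitary line, 24 h, 37C. Luc reporter, RLU vs DMSO.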

[10] = target: THRA (gene 7067) (UniProt P10827); test: TOX21_TRA_COA_Antagonist_Followup_ratio: Tox21 Thyroid Hormone Receptor alpha Antagonism through Coactivator Recruitment Follow-Up Assay, Ratio (AID 2283953)
Outline: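 This follow-up to the GH3 luciferase screen checks specificity in a cell-free format. It measures SRC-2 coactivator peptide binding to TRα LBD by TR-FRET and scores loss of ratio signal relative to DMSO.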

[11] = target: THRB (gene 7068) (UniProt P10828); test: TOX21_TRB_BLA_Antagonist_Followup_ratio: Tox21 Thyroid Hormone Receptor beta Antagonism Beta-lactamase (BLA) Follow-Up Assay, Ratio (AID 2283958)
Outline: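 GAL4-DBD/human TRβ-LBD fusion in GeneBLAzer UAS-bla HEK293T cells, 3,000 cells/well in phenol red-free DMEM with 2% charcoal-stripped FBS; compounds at 11 concentrations in triplicate, 18 h at 37C. CCF4-AM substrate 2 h, 460:530 nm ratio relative to DMSO.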

[12] = TOX21_TRB_BLA_Antagonist_Followup_viability: Viability Assessment in the Tox21 Thyroid Hormone Receptor beta Antagonism Beta-lactamase (BLA) Follow-Up Assay (AID 2283961)
Outline: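 HEK293T cells with GAL4-human TRβ LBD and UAS-bla reporter, 3,000 cells/well in 2% charcoal-stripped FBS medium; 11-point concentrations in triplicate, 18 h at 37C. Viability from ATP by CellTiter-Glo luminescence, 30 min RT, same plates.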

[13] = target: THRB (gene 7068) (UniProt P10828); test: TOX21_TRB_COA_Antagonist_Followup_ratio: Tox21 Thyroid Hormone Receptor beta Antagonism through Coactivator Recruitment Follow-Up Assay, Ratio (AID 2283967)
Outline: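 Test compound was incubated with 5.0 nM GST-TRβ LBD in 0.10% BSA. Then 200 nM fluorescein-SRC-2 peptide and 2 nM terbium anti-GST antibody were added. TR-FRET (520:495 nm) was measured and normalized to DMSO and T3 controls.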

Chain of Cellular tumor antigen p53 (Homo sapiens) (P04637 whole entry, looked up): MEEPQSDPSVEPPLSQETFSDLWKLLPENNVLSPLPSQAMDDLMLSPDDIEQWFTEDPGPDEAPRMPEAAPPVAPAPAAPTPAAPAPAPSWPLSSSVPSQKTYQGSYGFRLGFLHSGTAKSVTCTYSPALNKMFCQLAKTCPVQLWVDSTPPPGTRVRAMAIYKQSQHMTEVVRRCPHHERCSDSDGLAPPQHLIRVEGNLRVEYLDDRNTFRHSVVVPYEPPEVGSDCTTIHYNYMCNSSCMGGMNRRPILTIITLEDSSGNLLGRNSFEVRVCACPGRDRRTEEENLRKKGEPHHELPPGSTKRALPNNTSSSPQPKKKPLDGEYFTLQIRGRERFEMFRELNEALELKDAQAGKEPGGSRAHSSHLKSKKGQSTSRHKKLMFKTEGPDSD
Chain of THRB (gene 7068) (P10828 whole entry, looked up, the tested form may be a part): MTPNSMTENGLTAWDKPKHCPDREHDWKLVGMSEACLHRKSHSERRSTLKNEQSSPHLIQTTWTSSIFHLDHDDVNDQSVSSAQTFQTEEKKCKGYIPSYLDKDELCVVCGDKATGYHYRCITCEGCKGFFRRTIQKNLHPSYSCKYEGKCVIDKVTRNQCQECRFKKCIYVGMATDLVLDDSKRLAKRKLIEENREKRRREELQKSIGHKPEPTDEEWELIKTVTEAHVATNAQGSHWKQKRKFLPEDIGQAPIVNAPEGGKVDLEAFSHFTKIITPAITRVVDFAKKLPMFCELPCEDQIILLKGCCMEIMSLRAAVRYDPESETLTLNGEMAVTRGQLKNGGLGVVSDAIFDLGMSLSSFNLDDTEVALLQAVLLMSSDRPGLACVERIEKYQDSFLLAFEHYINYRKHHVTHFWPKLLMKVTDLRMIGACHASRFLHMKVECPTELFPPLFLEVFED
Chain of THRA (gene 7067) (P10827 whole entry, looked up, the tested form may be a part): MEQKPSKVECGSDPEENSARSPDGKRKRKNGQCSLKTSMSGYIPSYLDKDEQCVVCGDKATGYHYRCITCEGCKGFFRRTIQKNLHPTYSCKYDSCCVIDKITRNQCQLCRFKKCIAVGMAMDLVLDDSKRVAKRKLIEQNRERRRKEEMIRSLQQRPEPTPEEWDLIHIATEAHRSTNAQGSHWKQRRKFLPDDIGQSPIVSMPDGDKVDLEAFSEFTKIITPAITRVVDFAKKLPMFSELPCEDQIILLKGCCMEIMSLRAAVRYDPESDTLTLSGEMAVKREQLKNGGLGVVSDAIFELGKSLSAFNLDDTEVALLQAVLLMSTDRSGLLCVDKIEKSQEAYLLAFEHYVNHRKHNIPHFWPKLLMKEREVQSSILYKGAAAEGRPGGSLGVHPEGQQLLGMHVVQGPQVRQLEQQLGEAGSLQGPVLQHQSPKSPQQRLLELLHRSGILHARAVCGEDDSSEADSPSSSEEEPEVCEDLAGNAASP

CO[C@H]1C[C@@H]2CC[C@@H](C)[C@@](O)(O2)C(=O)C(=O)N2CCCC[C@H]2C(=O)O[C@H]([C@H](C)C[C@@H]2CC[C@@H](OCCO)[C@H](OC)C2)CC(=O)[C@H](C)/C=C(\C)[C@@H](O)[C@@H](OC)C(=O)[C@H](C)C[C@H](C)\C=C/C=C/C=C/1C
AC50 [1]: 19.2 µM (active)
AC50 [2]: 17.9 µM (active)
AC50 [3]: 27.4 µM (active)
AC50 [4]: 40.2 µM (active)
AC50 [5]: 21.9 µM (active)
AC50 [6]: 21.9 µM (active)
AC50 [7]: 20.6 µM (active)
AC50 [8]: 23 µM (active)
AC50 [9]: 9.76 nM (active)
outcome [10]: inactive
outcome [11]: inactive
outcome [12]: inactive
outcome [13]: inactive

CCC(C(=O)OCCN(CC)CC)c1ccccc1 (centres undefined)
outcome [1]: inactive
outcome [2]: inactive
outcome [3]: inactive
outcome [4]: inactive
outcome [5]: inactive
outcome [6]: inactive
outcome [8]: inactive

Cc1ccc(O)c(C(=O)c2ccccc2)c1
outcome [1]: inactive
outcome [2]: inactive
outcome [3]: inactive
outcome [4]: inactive
outcome [5]: inactive
outcome [6]: inactive
outcome [8]: inactive

Cn1cc(NC(=O)c2cc(NC(=O)c3cc(NC=O)cn3C)cn2C)cc1C(=O)NCCC(=N)N
outcome [1]: inactive
outcome [2]: inactive
outcome [3]: inactive
outcome [4]: inactive
outcome [5]: inactive
outcome [6]: inactive
outcome [8]: inactive

O=C(C=Cc1ccc(O)c(O)c1)O[C@@H]1C[C@@](OC(=O)C=Cc2ccc(O)c(O)c2)(C(=O)O)C[C@@H](O)[C@@H]1O
outcome [1]: inactive
outcome [2]: inactive
outcome [3]: inactive
outcome [4]: inactive
outcome [5]: inactive
outcome [6]: inactive
outcome [8]: inactive

C1CC(COCC2CO2)CCC1COCC1CO1 (centres undefined)
outcome [1]: inactive
outcome [2]: inactive
outcome [3]: inactive
outcome [4]: inactive
outcome [5]: inactive
outcome [6]: inactive
outcome [8]: inactive

O=C(O)CCc1nc2ccccc2[nH]1
outcome [1]: inactive
outcome [2]: inactive
outcome [3]: inactive
outcome [4]: inactive
outcome [5]: inactive
outcome [6]: inactive
outcome [8]: inactive

Cc1cc(C)c(N)c(Cl)c1
outcome [1]: inactive
outcome [2]: inactive
outcome [3]: inactive
outcome [4]: inactive
outcome [5]: inactive
outcome [6]: inactive
outcome [8]: inactive

CC(=O)NCCCCCC(=O)O
outcome [1]: inactive
outcome [2]: inactive
outcome [3]: inactive
outcome [4]: inactive
outcome [5]: inactive
outcome [6]: inactive
outcome [8]: inactive

CC(=O)Nc1ccc(C)cc1
outcome [1]: inactive
outcome [2]: inactive
outcome [3]: inactive
outcome [4]: inactive
outcome [5]: inactive
outcome [6]: inactive
outcome [8]: inactive

O=C(c1ccccc1)c1cc(Cl)ccc1O
outcome [1]: inactive
outcome [2]: inactive
outcome [3]: inactive
outcome [4]: inactive
outcome [5]: inactive
outcome [6]: inactive
outcome [8]: inactive

O=C(O)c1ccc(-n2nc(-c3ccccc3O)nc2-c2ccccc2O)cc1
outcome [1]: inactive
outcome [2]: inactive
outcome [3]: inactive
outcome [4]: inactive
outcome [5]: inactive
outcome [6]: inactive
outcome [8]: inactive

CCCCCCCCCCCCCC(=O)OCC(COP(=O)([O-])OCC[N+](C)(C)C)OC(=O)CCCCCCCCCCCCC (centres undefined)
outcome [1]: inactive
outcome [2]: inactive
AC50 [3]: 42.8 µM (active)
outcome [4]: inactive
outcome [5]: inactive
outcome [6]: inactive
outcome [8]: inactive

Cc1ccc2c(ccc3ccccc32)c1
outcome [1]: inactive
outcome [2]: inactive
outcome [3]: inactive
outcome [4]: inactive
outcome [5]: inactive
outcome [6]: inactive
outcome [8]: inactive
